Results filed as inconclusive are left out. The source made the active and inactive calls. How the source made its calls: active means hit-call score of the fitted dose curve at least 0.9, where 1 is the maximum; inconclusive means response in the unintended direction; inactive means score below 0.9.
assay: TOX21_p53_BLA_p2_viability: Viability Assessment in the Tox21 HCT-116 p53 Agonism Beta-lactamase Assay, Phase 2 (AID 2283591);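 further: compound exposure lasted 16 h at 37 °C; actives lower the ATP signal meaning cytotoxicity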
In short: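 HCT116 p53-bla cells, 4000/well, dosed after 5 h plating (217-fold dilution of DMSO stocks) and incubated 16 h at 37C. Viability taken as cellular ATP by CellTiter-Glo luminescence after 30 min RT; signal loss marks cytotoxicity.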

Compound | AC50 | outcome
CCCCc1oc2ccc(NS(C)(=O)=O)cc2c1C(=O)c1ccc(OCCCN(CCCC)CCCC)cc1 | 34.7 µM (active) | –
Cc1ccc2nc(N)[nH]c(=O)c2c1Sc1ccncc1 | – | inactive
CON=C(C(=O)N[C@@H]1C(=O)N2C(C(=O)O)=C(COC(N)=O)CS[C@H]12)c1ccco1 | – | inactive
CC1(C)S[C@@H]2[C@H](NC(=O)Cc3ccccc3)C(=O)N2[C@H]1C(=O)O (tested in a mixture with another compound) | – | inactive
O=S(=O)(O)c1ccc(O)cc1 | – | inactive
CNc1ccc(O)cc1 | – | inactive
O=[N+]([O-])c1c(Cl)cccc1-c1c[nH]cc1Cl | – | inactive
CC(C)NCC1CCc2cc(CO)c([N+](=O)[O-])cc2N1 (stereo not given) | – | inactive
CC(C)(C)OC(=O)N1C[C@@H](F)C[C@H]1C(=O)O | – | inactive
N#CCc1cccc(C(F)(F)F)c1 | – | inactive
COc1cc(C(=O)OCCCN2CCCN(CCCOC(=O)c3cc(OC)c(OC)c(OC)c3)CC2)cc(OC)c1OC | – | inactive
CC[C@@]1([C@@H]2O[C@@H]([C@H]3O[C@@](O)(CO)[C@H](C)C[C@@H]3C)C[C@@H]2C)CC[C@H]([C@]2(C)CC[C@]3(C[C@H](O)[C@@H](C)[C@@H]([C@@H](C)[C@@H](OC)[C@H](C)C(=O)O)O3)O2)O1 (stereo in doubt) | – | inactive
CC(C)(C#N)Nc1nc(Cl)nc(NC2CC2)n1 | – | inactive
Oc1c(Cl)cc(Cl)c2cccnc12 | – | inactive
O=C(O)CCC(=O)C(=O)O | – | inactive
CCCCCCCC(=O)CC[C@@H]1[C@@H](C/C=C\CCCC(=O)OC(C)C)[C@@H](O)C[C@H]1O | 36.2 µM (active) | –
CO[C@@H]1[C@@H](O[C@@H]2O[C@H](C)[C@@H](O[C@H]3C[C@@](C)(O)[C@@H](OC(=O)CC(C)C)[C@H](C)O3)[C@H](N(C)C)[C@H]2O)[C@@H](CC=O)C[C@@H](C)C(=O)/C=C/C2OC2C[C@@H](C)OC(=O)C[C@H]1OC(C)=O (stereo not given in full) | – | inactive
O=C(NCC1CCCCN1)c1cc(OCC(F)(F)F)ccc1OCC(F)(F)F (stereo not given) | – | inactive
O=C(Oc1cccc2cccnc12)c1ccccc1 | – | inactive
COc1cc(C=C2CCCC(=Cc3ccc(O)c(OC)c3)C2=O)ccc1O | 15.2 µM (active) | –

Compound | AC50 | outcome
CCCOc1ccc(C(=O)OCCN(CC)CC)cc1N | – | inactive
CC(C)(C)C(=O)O | – | inactive
O=C(CCS)OCC(COC(=O)CCS)(COC(=O)CCS)COC(=O)CCS | – | inactive
Cc1ccc(S(=O)(=O)NC(=O)NC2CCCCCCC2)cc1 | – | inactive
Cc1cccc(C)c1OCC(=O)N[C@@H](Cc1ccccc1)[C@@H](O)C[C@H](Cc1ccccc1)NC(=O)[C@H](C(C)C)N1CCCNC1=O | – | inactive
CCCCCCCCCCCC[n+]1ccc2ccccc2c1 | 33.6 µM (active) | –
Cc1ccccn1 | – | inactive
Cc1cc(O)c(C(C)(C)C)cc1Sc1cc(C(C)(C)C)c(O)cc1C | 13.2 µM (active) | –
CCCC(C(=O)OCCN(CC)CC)(c1ccccc1)c1ccccc1 | – | inactive
CCCCCCCCCCCCCCCCCCNC(=O)OC1CCN(C(=O)OC[C@H](COC(=O)N(Cc2cccc[n+]2CC)C(=O)c2ccccc2OC)OC)CC1 | – | inactive
CCCCCCCCCCCCCCC(=O)O | – | inactive
CC(C)(O)c1ccccc1CC[C@@H](SCC1(CC(=O)O)CC1)c1cccc(/C=C/c2ccc3ccc(Cl)cc3n2)c1 | 18.2 µM (active) | –
CO[C@@]12[C@H](COC(N)=O)C3=C(C(=O)C(C)=C(N)C3=O)N1C[C@@H]1N[C@@H]12 | 33.2 µM (active) | –
CC(C)OC(=O)OCOP(=O)(CO[C@H](C)Cn1cnc2c(N)ncnc21)OCOC(=O)OC(C)C | – | inactive
CSc1ccc2c(c1)C(N1CCN(C)CC1)Cc1ccccc1S2 (stereo not given) | 36.3 µM (active) | –
Oc1c(Br)cc(Br)c2cccnc12 | – | inactive
OCCN1CCN(CC/C=C2/c3ccccc3Sc3ccc(C(F)(F)F)cc32)CC1 | – | inactive
CC(=O)Oc1ccc(C2(c3ccc(OC(C)=O)cc3)Oc3ccccc3NC2=O)cc1 | – | inactive
O=C(O)c1ccc(-n2nc(-c3ccccc3O)nc2-c2ccccc2O)cc1 | – | inactive
CN1CC(=O)N/C1=N/C(=O)Nc1cccc(Cl)c1 | – | inactive
